Out of some 340,000 compounds screened, about 2,100 (0.62%) were called active.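 The calls were made as follows: active = first-screen hits whose inhibition reached a set limit at any dose in the follow-up dose series; inconclusive = inhibition above the set first-screen limit but never retested; inactive = the rest.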 These entries were drawn from the full list. Entries with a potency or affinity are not part of this list.
What follows are compounds tested against Rac GTPase-activating protein 1 (Homo sapiens) (UniProt Q9H0H5) (assay: blockers of MgcRacGAP-driven Rac1 GTP hydrolysis – biochemical, ADP Hunter fluorescence, primary and confirmatory, confirmation (AID 624330;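 also: fluorescence reports GDP produced by GAP-driven GTP hydrolysis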)). Settings: MgcRacGAP-stimulated Rac1 GTP hydrolysis, at 30 µM, stronger effect = higher value, GST-tagged Rac1 F28L mutant substrate.
Chain of Rac GTPase-activating protein 1 (Homo sapiens) (Q9H0H5 whole entry, looked up): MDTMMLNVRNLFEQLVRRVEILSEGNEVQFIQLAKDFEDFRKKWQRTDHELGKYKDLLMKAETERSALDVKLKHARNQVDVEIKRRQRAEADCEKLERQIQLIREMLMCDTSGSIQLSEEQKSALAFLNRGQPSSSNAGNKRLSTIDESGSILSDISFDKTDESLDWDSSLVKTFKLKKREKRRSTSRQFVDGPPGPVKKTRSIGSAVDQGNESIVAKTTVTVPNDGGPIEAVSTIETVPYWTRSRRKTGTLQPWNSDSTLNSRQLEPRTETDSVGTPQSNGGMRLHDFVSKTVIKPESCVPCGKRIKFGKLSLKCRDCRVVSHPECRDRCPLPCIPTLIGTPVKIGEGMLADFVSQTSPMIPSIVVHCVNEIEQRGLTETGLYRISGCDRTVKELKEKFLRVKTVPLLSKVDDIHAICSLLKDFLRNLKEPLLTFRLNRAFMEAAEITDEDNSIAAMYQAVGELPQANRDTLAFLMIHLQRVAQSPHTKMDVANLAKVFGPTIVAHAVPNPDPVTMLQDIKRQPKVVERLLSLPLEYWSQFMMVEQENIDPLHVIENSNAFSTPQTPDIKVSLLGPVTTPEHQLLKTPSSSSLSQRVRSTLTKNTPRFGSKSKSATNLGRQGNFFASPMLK

inhibition, inactive:
CCN(Cc1ccccc1)C(=O)C1CCC(CNc2c(N3CCOCC3)c(=O)c2=O)CC1 (stereo not drawn) 4.88%
C=CCN1CCN(C(=O)c2cc3c(s2)CCC(CC)C3)CC1 (stereo not drawn) 5%
COCCn1c(SCC(=O)Nc2ccc3c(c2)OCCO3)nc2c(c1=O)SC(C)C2 (stereo not drawn) 8.12%
CCN1C(=O)[C@H]2[C@@H](c3ccc(C)cc3)N3C(=O)N(c4ccc(OC)cc4)C(=O)[C@@]3(Cc3ccc(Cl)cc3)[C@H]2C1=O -2.48%
C/C(CC(=O)Nc1ccc2c(c1)OCCO2)=N\NC(=O)c1ccc([N+](=O)[O-])cc1Cl 9.05%
C/C(CC(=O)Nc1ccc(N(C)C)cc1)=N\NC(=O)c1ccc(Cl)cc1Cl 21.9%
Cc1ccc(-c2cc(C(=O)Nc3ccc(S(=O)(=O)Nc4onc(C)c4C)cc3)[nH]n2)c(O)c1 -1.18%
C#CCOCCOCCOCCNc1nc(N2CCOCC2)nc(N2CCN(C(=O)[C@H](Cc3ccc(O)cc3)n3cc([C@@H](N)C(C)CC)nn3)CC2)n1 (stereo partly drawn) 8.21%
COc1cccc(CN(C)Cc2c(O)ccc3ccccc23)c1 3.54%
CCN(Cc1ccncc1)Cc1c(O)ccc2ccccc12 15.9%
CN(C)Cc1c(O)ccc2ccccc12 7.54%
COc1ccc(CN(C)Cc2c(O)ccc3ccccc23)cc1 9.58%
COc1ccc(/C(N)=N/OC(=O)Cc2cccs2)cc1 5.03%
CCOC(=O)C(N=Nc1nn[nH]n1)C(C)=O (stereo not drawn) 14.3%
CC(=O)Nc1c(F)cc(Br)cc1F 7.06%
COCCN(C(=O)c1ccccc1)c1nnc(-c2cccnc2)s1 3.74%
C=CCn1c(=O)/c(=C/c2ccc(Cl)cc2)s/c1=C(/C#N)c1nnc2n1CCCCC2 3.92%
C=CCn1c(=O)/c(=C/c2ccc(Cl)cc2)s/c1=C(\C#N)c1nnc2n1CCCCC2 0.47%
CN1CCN(Cc2nnc(-c3ccccc3)o2)CC1 7.8%
CC1=CC(C2CC(=O)N(c3ccc(C)cc3)C2=O)CC2C(=O)N(c3ccc(C)cc3)C(=O)C12 (stereo not drawn) 1.51%
Cn1cc(Br)c(-c2cccc(N3C(=O)CC(C)(C)CC3=O)c2)n1 9.36%
Cc1cccc(-n2nc3c(c2NC(=O)CCCl)CSC3)c1 9.59%
Cc1ccc(-n2ncc(C(=O)Nc3cc(Cl)cc(Cl)c3)c2C2CCNCC2)cc1C 10.4%
COc1ccc(CSc2nncn2N)cc1[N+](=O)[O-] 2.61%
CC(=O)c1ccc(NC(=S)N2CCCC(CO)C2)cc1 (stereo not drawn) 9.07%
OCC1CCCN(C(=S)Nc2ccc(Oc3ccccc3)cc2)C1 (stereo not drawn) 11.8%
Cc1ccccc1NC(=O)c1cccc2c1C(=O)N(C1CCCCC1)C2 6.92%
COc1cc(Cc2nccc3cc(OC)c(OC)cc23)c(NC(C)=O)cc1OC 8.79%
COc1cc(NC(=O)c2cnc(NCc3ccccc3)nc2C)cc(OC)c1OC 10.3%
CCCC(=O)Nc1cc(OC)c(OC)cc1C(=O)O 0.59%
COc1cc2ccc(NC(C)=O)cc2cc1OC -17.4%
CCOC(=O)[C@@H]1[C@H]2COc3ccccc3[C@@H]2N2C(=O)N(c3cccc(Cl)c3)C(=O)[C@@]12C 7.95%
O=C(CCC(=O)Nc1ccc(F)cc1)N/N=C/c1cccnc1 7.44%
Cc1ccnc(NS(=O)(=O)c2ccc(NC(=O)c3snnc3C)cc2)n1 15.1%
c1ccc2c(c1)CCN(CCCNc1nc3ccccc3n3cnnc13)C2 5.26%
COc1cc(C)nc(NS(=O)(=O)c2ccc(C)cc2)n1 5.36%
Cc1ccc(S(=O)(=O)Nc2nc(C)cc(NN)n2)cc1 0.61%
COC(=O)c1ccsc1NC(=O)c1ccc2c(c1)OCCO2 0.64%
O=C(CCCN=C1NS(=O)(=O)c2ccccc21)OCC(=O)c1ccc(F)cc1 3.32%
Cc1cc(C(F)F)nn1CC(=O)NCc1ccc(Cl)cc1Cl 6.89%
CCCSc1nc2cc(OC)c(OC)cc2c(=N)n1CCCN1CCOCC1 20.6%
COc1cc2[nH]c(=S)n(CCCN3CCOCC3)c(=O)c2cc1OC 12.7%
Fc1cc2[nH]c(=S)[nH]c2c(Br)c1N1CCSCC1 8.85%
O=C(N/N=C/c1ccccc1)c1cccc2ccccc12 7.64%
O=C(N/N=C/c1ccccc1O)c1cccc2ccccc12 11.8%
Cc1ccc(/C=N/NC(=O)c2csc3c2CCCC3)cc1 7.82%
C/C(=N\NC(=O)c1csc2ccccc12)c1ccc(O)cc1 26.2%
O=C(N/N=C/c1cccc(F)c1)c1csc2c1CCCC2 11.6%
O=C(N/N=C/c1cccc(O)c1)c1csc2ccccc12 -6.14%
Cc1cc(S(=O)(=O)N2CC(=O)N(CCc3ccccc3)C(=O)C2)ccc1F 12.6%
CCC(C)N(CCNC(=O)c1ccc2c(c1)NC(=O)c1ccccc1S2)C1CCCCC1 (stereo not drawn) 3.06%
COc1ccc(C(=O)CN2C(=O)NC3(CCCc4ccccc43)C2=O)c(OC)c1 (stereo not drawn) 2.84%
CN(C(=O)CSc1nnc(-c2cccc(F)c2)n1N)C1CCS(=O)(=O)C1 (stereo not drawn) 3.77%
Cc1csc(=O)n1CC(=O)OCC(=O)c1c(N)n(CC(C)C)c(=O)n(C)c1=O -0.27%
Cc1nc2ccccc2n1CC(=O)c1ccccc1 15.2%
Cc1nc2ccccc2c(-c2ccccc2)c1CC(=O)O 5.79%
COc1ccccc1OCC(=O)NCC1CCCN(C(=O)c2cccc(C)c2)C1 (stereo not drawn) 12.2%
COc1ccc2sc3ccccc3c(=O)c2c1OC 2.12%
CN(C)CCNc1ccc(Cl)cc1[N+](=O)[O-] -0.93%
CCN(CC)CCNc1ccc(CO)c2sc3ccccc3c(=O)c12 16.6%
CN(C)CCNC(=O)c1cc2sc3ccccc3c2s1 11.4%
O=c1c2ccccc2sc2c(CO)ccc(NCCN3CCCCC3)c12 27.3%
Cc1cc(O)cc2c(=O)c3ccccc3sc12 8.36%
CCN(CC)CCNc1ccc(CO)c2oc3ccccc3c(=O)c12 16.8%
CCN(CC)CCNc1ccc(CO)c2oc3cc(Cl)ccc3c(=O)c12 4.45%
Nn1c(SCC(=O)NCCC2=CCCCC2)nnc1C(F)(F)F 9.95%
Cc1cccc(NC(=O)CSc2nnc(C)n2Cc2ccccc2)c1 -8.45%
O=C(NCCc1nc(-c2ccccc2)cs1)c1ccc(Br)cc1 -0.49%
CC(=O)N(Nc1ccccc1)c1ccccc1 -0.89%
COc1ccc(C=C2C=C(C(C)(C)C)C(=O)C(C(C)(C)C)=C2)cc1OC 15.6%
CC(=O)OCCCN1c2ccccc2Nc2nnc(-c3ccccc3)cc21 6.92%
CCCCc1ccc(NC(=O)c2ccc(N(C)S(C)(=O)=O)cc2)cc1 -2.51%
CCN(CC)CCNc1ccc(Cl)cc1[N+](=O)[O-] 4.03%
CCN(CC)CCNc1cccc2sc3ccccc3c(=O)c12 19.4%
C#CCOCCOCCOCCNc1nc(N2CCN(C(=O)[C@H]([C@@H](C)CC)n3cc(CCCN=C(N)N)nn3)CC2)nc(N2CCN(C(=O)[C@H](CCCCN)n3cc(CCC(=O)O)nn3)CC2)n1 -4.54%
O=C(CN1CCN(Cc2ccc(F)cc2)CC1)NCc1ccccc1 9.4%
CCOc1ccc(CNc2ccc(N3CCN(Cc4ccccc4)CC3)cc2)cc1 30.8%
O=C(CCS(=O)(=O)c1ccc(F)cc1)Nc1ccc(N2CCN(Cc3ccccc3)CC2)cc1 3.53%
CC(=O)Nc1ccc(N2CCN(Cc3ccccc3)CC2)cc1 11.2%
Cc1ccc(NC(=O)c2ccccc2Cl)cc1-n1cnnn1 3.88%
CCOc1ccc(S(=O)(=O)NN2Cc3ccccc3C2=N)cc1 7.55%
COc1ccc(OC)c(S(=O)(=O)N(C)CC(=O)N2CCN(c3ccc(F)cc3)CC2)c1 5.44%
Cc1cc(C(=O)NC2CCCC2)on1 2.61%
COc1ccc2c(c1)C(=NNC(=O)c1ccccn1)c1cc(OC)ccc1-2 12.9%
CCOc1ccc2c(c1)C(=NNC(=O)c1ccccn1)c1cc(OCC)ccc1-2 -24.9%
Cc1cc(C)n(C(=O)CNc2cccc(Cl)c2C)n1 5.52%
Cc1ccc(NC2(C#N)CCCC2)cc1 4.1%
N#CC1(Nc2ccc(Br)cc2)CCCC1 2.57%
COc1ccc(C(CNC(=O)c2ccc(S(=O)(=O)N(C)C)cc2)N2CCCC2)cc1 (stereo not drawn) -5.33%
N#CC1(NC(=O)CSc2nnc3n2CCCCC3)CCCCC1 4.53%
CC(NC(=O)COC(=O)c1ccc(S(=O)(=O)N2CCOCC2)cc1)c1ccccc1 (stereo not drawn) -3.85%
Cc1c(NC(=O)Cc2cccs2)cccc1[N+](=O)[O-] 6.13%
CC(C)c1ccc(/C=N/Nc2cc(N3CCOCC3)nc(N3CCOCC3)n2)cc1 2.24%
Oc1ccc(/C=N/Nc2cc(N3CCCC3)nc(N3CCCC3)n2)cc1 7.45%
Oc1ccccc1/C=N/Nc1cc(N2CCCC2)nc(N2CCCC2)n1 -4.19%
Cc1cccc(/C=N/Nc2cc(N3CCOCC3)nc(N3CCOCC3)n2)c1 -20.8%
Oc1ccc(/C=N/Nc2cc(N3CCCC3)nc(N3CCCC3)n2)cc1O 23.7%
Oc1cccc(/C=N/Nc2cc(N3CCOCC3)nc(N3CCOCC3)n2)c1 18.3%

Source: PubChem BioAssay AID624330 (Southern Research Specialized Biocontainment Screening …, 2012)
